Screening data: PubChem BioAssay, National Center for Advancing Translational Sciences (NCATS)
Marburg entry inh: Marburg virus entry inhibition; Marburg virus pseudotyped entry inhibition, cell reporter; Potency, µM (series often up to 37.8 µM), actives largely listed as inhibitors; 300,000 tested, 1.8% active; calls by dose curve; tested in HEK293 cells
LASV entry inh: inhibitors of Lassa virus binding or cell entry | Lassa virus pseudotype entry inhibition, cell reporter | Potency, µM (highest dose often 37.9 µM), hits mostly inhibitors | 300,000 tested, 1.2% active; calls by dose curve; tested in HEK293 cells; note: nearly all actives have a fitted effect of over 50% in size
HCMV inh: blocks human cytomegalovirus replication; HFF cells, HCMV-luciferase reporter, 72 h; active compounds read low; activity change, negative = inhibition, % at 57.5 µM; 410,000 tested, 4.5% active; AID 1259415; in the data active = activity change below about -60%; inconclusive = no clear call, values can overlap the other calls; inactive = above about -39%
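Compounds were evaluated in HFFs infected with an HCMV luciferase reporter virus (MOI 1 PFU/cell). Luciferase in lysates collected 72 h post infection served as the replication measure.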
FMDV inh: blocks foot and mouth disease virus. FMDV antiviral cell-based qHTS. Potency, µM (titrated, usually from 57.9 µM), hits mostly inhibitors. 410,000 tested, 1.2% active. AID 1159524; calls by dose curve; tested in HEK293T cells; note: read-out not given here; nearly all actives have a fitted effect of over 45% in size
HeLa G2M arrest: inducers of G2/M cell cycle arrest in HeLa cells. shares compounds with Marburg entry inh. HeLa cell cycle G2/M arrest, Hoechst DNA content imaging. Potency, µM, hits mostly inhibitors. 25 tested, 60% active
WI-38 tox: toxic to WI-38 fibroblasts in PNC inhibitor counter-screen; shares compounds with Marburg entry inh; WI-38 normal lung fibroblasts, ATPLite luminescence ATP viability, 24 h; Potency, µM (top dose mostly 46.1 µM), actives largely listed as inhibitors; 120 tested, under 10 active
PNC assembly inh: confirmation of perinucleolar compartment assembly inhibitors | AID 2730 | PC3M PTB-GFP, PNC prevalence imaging, 16 h | shares compounds with Marburg entry inh | Potency, µM (series often up to 46.1 µM), usual class: inhibitors | 120 tested, 50% active
PC3M caspase: PC3M caspase 3/7 activation by PNC inhibitor hits. shares compounds with Marburg entry inh. PC3M-GFP caspase 3/7 activation, luminescence, 24 h. activity change, positive = activation, % at 46.1 µM. 120 tested, under 10 active
Large screens that a line does not name were inactive (follow-up assays come after a bar, where shown). In the library only some 6.2% were active in any assay of this set; here they are far more common. Unless noted, calls come from the whole dose curve; as a rule, active = well fitted curve in the direction sought with a large enough effect; inconclusive = small, poorly fitted or top-dose-only effect, or another doubt; inactive = no such curve, though single readings can be large; an effect the other way counts as inactive or inconclusive.

Cc1c(Cl)cccc1NC(=O)Nc1nnc(N(C)C2CCCCC2)s1	Marburg entry inh inconclusive
COc1ccc(OC)c(NC(=O)Cn2c(=O)n(Cc3nc(C)no3)c(=O)c3ccccc32)c1	none (no result: Marburg entry inh)
CCc1ccc(NC(=O)CSC2=Nc3ccccc3C3=NC(CC(=O)NCc4cccs4)C(=O)N23)cc1 (stereo unspecified)	FMDV inh inconclusive (no result: Marburg entry inh)
Nc1[nH]nc2nc3ccccc3cc12	Marburg entry inh inconclusive
NC(=O)Cn1c(S(=O)(=O)Cc2ccccc2)nc2ccccc21	none
COc1cc(C(=O)Oc2ccccc2/C=N/NC(=O)c2ccc(Cl)cc2)cc(OC)c1OC	Marburg entry inh 11.6µM, LASV entry inh 11.2µM, HCMV inh -99.3 | WI-38 tox inconclusive | PNC assembly inh inconclusive | PC3M caspase inactive
Cc1ccc(NC2=C/C(=N/S(=O)(=O)c3cccs3)c3ccccc3C2=O)cc1	Marburg entry inh 4.61µM, LASV entry inh 4.11µM, HCMV inh -102.0, FMDV inh 7.94µM | WI-38 tox 31.6µM | PNC assembly inh 25.1µM | PC3M caspase inconclusive
Cc1c(C(=O)Nc2c(F)cccc2F)sc2ncn(Cc3ccccc3F)c(=O)c12	none (no result: Marburg entry inh)
COc1cc(NC(=S)NC(=O)c2cc(C)cc(C)c2)ccc1NC(=O)c1cccs1	Marburg entry inh inconclusive
Nc1[nH]c(C(=O)c2ccccc2)c(-c2ccccc2C(F)(F)F)c1C(=O)c1cccs1	none (no result: Marburg entry inh, LASV entry inh)
O=[N+]([O-])c1cc(/C=N/Nc2nc3ccccc3[nH]2)c(O)cc1O	Marburg entry inh 8.91µM, LASV entry inh 10µM, HCMV inh -98.8 | WI-38 tox inactive | PNC assembly inh 28.2µM | PC3M caspase inactive
Cc1ccc(S(=O)(=O)N(C)c2ccc(OCC(=O)Nc3nc4ccccc4s3)cc2)cc1	Marburg entry inh 14.6µM, LASV entry inh inconclusive, HCMV inh -80.5, FMDV inh inconclusive | WI-38 tox inactive | PNC assembly inh inconclusive | PC3M caspase inactive
Cc1c2ccncc2c(C)c2c1[nH]c1ccccc12	Marburg entry inh 4.11µM, LASV entry inh 6.51µM (no result: HCMV inh) | HeLa G2M arrest inconclusive | WI-38 tox inactive | PNC assembly inh inconclusive | PC3M caspase inactive
CSc1nnc2c3ccccc3n(Cc3ccccc3)c2n1	none
CCCCN(C(=O)Nc1ccc(Cl)cc1)C1CCN(C(C)=O)CC1	LASV entry inh inconclusive | WI-38 tox inactive | PNC assembly inh inactive | PC3M caspase inactive
CN(C)c1nc(OCCNC(=O)COc2ccccc2Cl)nc(N(C)C)n1	none | WI-38 tox inactive | PNC assembly inh inconclusive | PC3M caspase inactive
O=C(NC(Cc1c[nH]c2ccccc12)C(=O)Nc1ccc(OC(F)(F)F)cc1)c1cccs1 (stereo unspecified)	Marburg entry inh 2.59µM, LASV entry inh 2.06µM, HCMV inh -97.0, FMDV inh inconclusive | WI-38 tox inactive | PNC assembly inh 7.08µM | PC3M caspase inactive
COc1ccc2[nH]cc(CCNc3cc(-c4ccoc4)ncn3)c2c1	none (no result: Marburg entry inh, LASV entry inh, HCMV inh)
COc1ccc(Nc2nc3cc(-c4ccccc4C)sc3c(=O)n2C)cc1OC	none (no result: Marburg entry inh, LASV entry inh)
C#CCn1c(S(=O)(=O)Cc2ccc(F)cc2)nc(-c2ccccc2)c1-c1ccccc1	Marburg entry inh 0.92µM, LASV entry inh 3.66µM, HCMV inh -97.3, FMDV inh inconclusive | WI-38 tox inactive | PNC assembly inh 7.94µM | PC3M caspase inactive
CC(C)(C)c1nc(SCC(=O)Nc2nc3c(s2)CCCC3)c2ccccc2n1	Marburg entry inh 1.03µM, LASV entry inh 1.03µM, HCMV inh -61.3 (no result: FMDV inh) | WI-38 tox inactive | PNC assembly inh 7.08µM | PC3M caspase inactive
COc1cc(NC(=S)NC(=O)c2ccc(C(C)(C)C)cc2)ccc1NC(=O)c1cccs1	Marburg entry inh inconclusive, LASV entry inh 1.03µM, HCMV inh -96.8 | WI-38 tox inactive | PNC assembly inh 3.98µM | PC3M caspase inactive
Cc1ccc(S(=O)(=O)N(C)c2ccc(OCC(=O)Nc3nc(-c4ccccc4)cs3)cc2)cc1	Marburg entry inh inconclusive, LASV entry inh inconclusive
c1ccc2c(c1)[nH]c1cnccc12	none
CCOCCCN(C(=O)Nc1ccc(Cl)cc1)C1CCN(C(C)=O)CC1	none (no result: Marburg entry inh)
C(=N\Nc1nc2ccccc2[nH]1)/c1c[nH]c2ccccc12	Marburg entry inh inconclusive, LASV entry inh inconclusive
COc1ccc(C(=O)Nc2nc3c(s2)CCCC3)cc1S(=O)(=O)N1CCCc2ccccc21	Marburg entry inh inconclusive, LASV entry inh inconclusive, HCMV inh -65.7 | WI-38 tox inactive | PNC assembly inh 5.01µM | PC3M caspase inactive
O=C1C(Nc2ccccc2)=C/C(=N/S(=O)(=O)c2cccs2)c2ccccc21	Marburg entry inh 4.11µM, LASV entry inh inconclusive, FMDV inh inconclusive (no result: HCMV inh) | WI-38 tox 28.2µM | PNC assembly inh inconclusive | PC3M caspase inconclusive
COc1ccc(S(=O)(=O)c2cn(CC(=O)Nc3cc(C)ccc3C)c3ccccc3c2=O)cc1	none
CCC(C)NC(=O)c1sc2ncccc2c1-n1c(C)ccc1C (stereo unspecified)	FMDV inh inconclusive (no result: Marburg entry inh)
Cc1cc(C(=O)N/N=C\c2cc(C(C)(C)C)ccc2O)n[nH]1	none (no result: Marburg entry inh, LASV entry inh, HCMV inh)
COc1ccc(-c2cc(C#N)nc(N3CCN(C)CC3)n2)cc1	Marburg entry inh inconclusive | WI-38 tox inactive | PNC assembly inh inconclusive | PC3M caspase inactive
COc1cc([C@@H]2c3cc4c(cc3[C@H](O)C3COC(=O)[C@@H]32)OCO4)cc(OC)c1OC (stereo partly specified)	Marburg entry inh inconclusive, LASV entry inh inconclusive (no result: HCMV inh, FMDV inh) | HeLa G2M arrest 0.0224
Cc1cc(C(=O)N/N=C/c2cc(Br)cc(Br)c2OC(=O)c2ccccc2)n[nH]1	LASV entry inh inconclusive (no result: HCMV inh, FMDV inh) | WI-38 tox inactive | PNC assembly inh inconclusive | PC3M caspase inactive
Cc1cc(C(=O)Cn2nnc3ccccc3c2=O)c(C)n1-c1ccccc1F	Marburg entry inh 3.16µM, LASV entry inh 1.12µM, HCMV inh -86.9, FMDV inh inconclusive | WI-38 tox 14.1µM | PNC assembly inh 4.47µM | PC3M caspase inactive
CCOC(=O)N[C@H](C(=O)N1CCC[C@H]1C(=O)NC1CCCC1)c1ccccc1	none (no result: Marburg entry inh, LASV entry inh, FMDV inh)
O=C(Cn1c2ncccc2c(=O)n1-c1ccccc1)NCc1ccccc1Cl	HCMV inh inconclusive (no result: Marburg entry inh)
Cc1ccccc1C(=O)NNC(=S)Nc1cccc(C(F)(F)F)c1	Marburg entry inh inconclusive, LASV entry inh inconclusive | WI-38 tox inactive | PNC assembly inh inactive | PC3M caspase inactive
Nc1cccc2nc3ccccc3cc12	none (no result: Marburg entry inh, LASV entry inh, HCMV inh) | WI-38 tox inactive | PNC assembly inh inconclusive | PC3M caspase inconclusive
C#CC1(O)C2C=C(OC)C(=O)C1C(c1ccccc1)C2C (stereo unspecified)	none (no result: LASV entry inh, HCMV inh, FMDV inh)
O=C(Cc1cccs1)Nc1nc2c(s1)CCCC2	Marburg entry inh 0.58µM, LASV entry inh 2.59µM, HCMV inh -73.1 | WI-38 tox inactive | PNC assembly inh 8.91µM | PC3M caspase inactive
